High-throughput results from PubChem.
ST2 inh – inhibitors of human ST2 (IL1RL1) binding to IL-33, primary screen, biochemical, AlphaLISA. AlphaLISA ST2-Fc/biotin-IL-33 interaction, 1 h. AID 1259354, 2018. actives 2.3% (n = 78,000). inhibition, % for hits at 17 µM; in the data active means inhibition above about 30%
Target sequence (Q01638 whole entry, looked up): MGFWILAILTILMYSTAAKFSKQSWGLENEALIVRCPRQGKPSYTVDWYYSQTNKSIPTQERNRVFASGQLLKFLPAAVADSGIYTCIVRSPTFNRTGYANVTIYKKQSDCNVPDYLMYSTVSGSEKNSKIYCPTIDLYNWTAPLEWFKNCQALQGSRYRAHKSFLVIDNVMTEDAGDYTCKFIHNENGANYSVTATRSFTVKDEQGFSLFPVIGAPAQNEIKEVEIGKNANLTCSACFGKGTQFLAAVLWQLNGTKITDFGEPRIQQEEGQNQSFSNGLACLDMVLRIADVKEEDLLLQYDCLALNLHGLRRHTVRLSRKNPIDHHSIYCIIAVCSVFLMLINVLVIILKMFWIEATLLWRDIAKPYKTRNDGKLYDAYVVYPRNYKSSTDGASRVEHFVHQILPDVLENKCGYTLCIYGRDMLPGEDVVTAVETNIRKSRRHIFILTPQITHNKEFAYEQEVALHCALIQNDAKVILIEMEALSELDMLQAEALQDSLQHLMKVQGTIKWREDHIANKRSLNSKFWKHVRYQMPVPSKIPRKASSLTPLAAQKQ
An asterisk follows results filed as active; ! = not active in a repeat. This is one part of a sample in which hits are shown more often than they occur.

How did O=C(CCc1ccccc1)Nc1c(-c2cccs2)nc2ccccn12 do in these assays?
ST2 inh: inactive

How did Cc1ccc(OCC(=O)Nc2cc(-c3nc4ncccc4o3)ccc2Cl)cc1C do in these assays?
ST2 inh: 30%*

How did Cc1ccc(C2Nc3ccc(C(=O)c4ccccc4)cc3NC3=C2C(=O)CCC3)cc1 (stereo not drawn) do in these assays?
ST2 inh: inactive

What do the screens show for `O=C(c1cc2ccccn2n1)N1CCN(c2ccc(F)cc2)CC1`?
ST2 inh: inactive

How did O=C1Nc2ccccc2C12Oc1ccccc1C1CC(c3ccccc3)=NN12 (stereo not drawn) do in these assays?
ST2 inh: inactive

What do the screens show for `Cc1ccc(NC(=O)CN(c2cccc(C)c2C)S(C)(=O)=O)cc1Cl`?
ST2 inh: inactive

How did O=C(Cc1cccs1)N1CCN=C1SCc1c(F)cccc1Cl do in these assays?
ST2 inh: inactive

Results for COc1cc(C)c2c(=O)c(Oc3ccccc3)c(C(F)(F)F)oc2c1 ?
ST2 inh: inactive

How did O=[N+]([O-])c1cc(Cl)ccc1NCCNCCO do in these assays?
ST2 inh: inactive

Results for CN(Cc1ccco1)C(=O)CN1C(=O)/C(=C\c2ccc(C(F)(F)F)cc2)Sc2ccccc21 ?
ST2 inh: 31%*

What do the screens show for `COc1ccc2c(c1)c(C(=O)CN1CCOCC1)c(C)n2C`?
ST2 inh: inactive

How did CCN(CC)S(=O)(=O)c1ccc(C)cc1 do in these assays?
ST2 inh: inactive

Results for O=C(Nc1ccccc1O)c1cc2ccccc2o1 ?
ST2 inh: inactive

How did CCOc1cccc(/C=C/c2ccc3cccc(O)c3n2)c1OC do in these assays?
ST2 inh: 54%*

Results for Cc1c(C(=O)N2CCN=C2SCc2ccccc2)cccc1[N+](=O)[O-] ?
ST2 inh: inactive

What do the screens show for `CC(C)NC(=O)C(=O)N1CCn2nc(C(=O)N3CCN(C)CC3)cc2C1`?
ST2 inh: inactive

Results for CCSc1nc2c(c(=O)[nH]1)C(c1ccc(N(CC)CC)cc1)C1=C(CCCC1=O)N2 (stereo not drawn) ?
ST2 inh: inactive

How did COc1ccc(C2=NN(C(=O)CCC(=O)O)C(c3ccccc3Cl)C2)cc1OC (stereo not drawn) do in these assays?
ST2 inh: inactive

Results for CC(C)(C)c1ccc(C(=O)Nc2ccc(S(=O)(=O)N3CCCC3)cc2)cc1 ?
ST2 inh: inactive

How did CC1=Nc2c([nH]c3ccccc23)-c2cc(C)ccc2N1 do in these assays?
ST2 inh: 32%*

Results for N=C1SCCN1CC(=O)c1ccc(Br)cc1 ?
ST2 inh: 48%*!

Results for O=C(NCC1CCCO1)c1ccccc1Sc1ccc([N+](=O)[O-])cc1 (stereo not drawn) ?
ST2 inh: inactive

Results for Cc1ccc(NC(=O)C(C)C)c(C(=O)N2CCCN(C)CC2)c1 ?
ST2 inh: inactive

Results for COc1cccc(-n2c(O)c(C=Nc3ccc(Cl)cc3)c3ccccc3c2=O)c1 ?
ST2 inh: inactive

How did COc1cc(C=C2C(=O)c3ccccc3C2=O)ccc1OCC(=O)Nc1ccc(F)cc1 do in these assays?
ST2 inh: inactive

How did COC(=O)C1C(=O)C2=C(CC1C)NC(C)=C(C(=O)OCc1ccccc1)C2c1cccs1 (stereo not drawn) do in these assays?
ST2 inh: inactive

What do the screens show for `N#Cc1c(-c2ccc(Cl)cc2)cc(C2CC2)nc1N`?
ST2 inh: inactive

What do the screens show for `COc1ccc(OC)c(NC(=O)c2ccccc2Br)c1`?
ST2 inh: inactive

Results for Cc1cccc2oc(-c3cc(N=Cc4cc([N+](=O)[O-])ccc4O)ccc3O)nc12 ?
ST2 inh: 32%*

How did CCSc1nc2ccc([N+](=O)[O-])cc2[nH]1 do in these assays?
ST2 inh: inactive

What do the screens show for `COc1ccc(CNC(=O)NCCc2nc3cccnc3n2Cc2ccccc2)cc1`?
ST2 inh: 63%*

How did Cn1cc(/C=C/C(=O)N2CCCC(c3n[nH]c(=O)n3-c3ccccc3)C2)cn1 (stereo not drawn) do in these assays?
ST2 inh: inactive

How did CCOC(=O)N1CCN(Cc2ccc(OC)c(OCC)c2)CC1 do in these assays?
ST2 inh: inactive

What do the screens show for `COc1ccc(CN2C[C@H](O)C[C@H]2c2nc(-c3ccc(OC(F)(F)F)cc3)no2)cc1`?
ST2 inh: 31%*

How did O=C(NCC1=CCCCC1)C(c1cccnc1)N1CCOCC1 (stereo not drawn) do in these assays?
ST2 inh: inactive

What do the screens show for `Cc1cnn(-c2nc(-c3ccco3)cc(C(F)(F)F)n2)c1`?
ST2 inh: inactive

Results for Cc1ccc(-c2nc(-c3ccncc3)no2)cc1C ?
ST2 inh: inactive

What do the screens show for `CCc1nc(SCC(=O)C(C)(C)C)c(C#N)cc1C`?
ST2 inh: inactive

What do the screens show for `CCCc1nc(C(=O)NC2CCC(n3cnnc3)CC2)cs1` (stereo not drawn)?
ST2 inh: inactive

What do the screens show for `CC(C)c1nnc(NC(=O)C(C(C)C)N2C(=O)c3ccccc3C2=O)s1` (stereo not drawn)?
ST2 inh: inactive

Results for O=C(N/C(=C\c1ccccc1F)C(=O)N1CC2CC(C1)c1cccc(=O)n1C2)c1ccccc1 (stereo not drawn) ?
ST2 inh: inactive

What do the screens show for `O=C1Nc2ccccc2N(O)N1c1ccc([N+](=O)[O-])cc1Cl`?
ST2 inh: inactive

What do the screens show for `Cc1cc(Nc2ccc(O)cc2)c2cc(Cl)ccc2n1`?
ST2 inh: inactive

Results for Cc1ccc(C2=N/C(=C\c3ccc(N(C)C)cc3)C(=O)O2)cc1[N+](=O)[O-] ?
ST2 inh: 30%*

Results for N#C/C(=C\c1ccc(Cl)cc1)c1nc(-c2ccccc2)cs1 ?
ST2 inh: 51%*

What do the screens show for `COc1cccc(C(=O)ON=C2C=CC(=O)C=C2)c1`?
ST2 inh: inactive

How did O=C(Nc1ccc2oc(-c3ccc(F)cc3)nc2c1)c1ccccc1 do in these assays?
ST2 inh: inactive

How did COC(=O)c1cnn2c(C)c(Cc3cccc(C)c3)c(C)nc12 do in these assays?
ST2 inh: inactive

Results for O=C(Nc1cccc(F)c1)N1CCN(c2ccc(F)cc2)CC1 ?
ST2 inh: inactive

How did Cc1cc(C(F)(F)F)nc(NC(C)c2ccccc2)n1 (stereo not drawn) do in these assays?
ST2 inh: inactive

Results for CC(CCc1ccccc1)NS(=O)(=O)c1ccc([N+](=O)[O-])cc1 (stereo not drawn) ?
ST2 inh: inactive

What do the screens show for `Cc1nn(S(=O)(=O)c2ccc(Br)cc2)c(C)c1Sc1ccccc1`?
ST2 inh: inactive

Results for Cc1ccc(/C=C(\C#N)c2nc(-c3ccc(C)cc3)cs2)cc1 ?
ST2 inh: 54%*

How did Cc1ccc([C@]2(O)NC([S-])=C(C#N)[C@H](c3ccc(F)cc3)[C@H]2[n+]2ccccc2)cc1 do in these assays?
ST2 inh: inactive
